# According to PubChem BioAssay (NCI):
# Several values for one entry are separate records, joined by “and”; a condition that tells them apart may be missing. Equal values may be shown once. About 83,000 compounds went through this panel and 20% of them were active in at least one assay; those are over-represented in the sample as a whole.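 Growth was measured after 48 h exposure to one concentration of compound in 96-well plates. Values under 10 count as active.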 Activity calls are given as the source filed them.
# Columns and labels:
# Experiment in all cases: NCI-60 one-dose screen, 48 h (100 = growth as untreated, 0 = no growth, -100 = all killed)
# DU-145 prostate = tested on: DU-145 prostate
# K-562 leukemia = tested on: K-562 leukemia
# MALME-3M melanoma = tested on: MALME-3M melanoma
# MDA-MB-231 breast = tested on: MDA-MB-231 breast
# RXF 393 renal = tested on: RXF 393 renal
# SF-268 CNS = tested on: SF-268 CNS
# SF-295 CNS = tested on: SF-295 CNS
# SF-539 CNS = tested on: SF-539 CNS
# UACC-257 melanoma = tested on: UACC-257 melanoma
# M14 melanoma = tested on: M14 melanoma
smiles,measurement,setting,value
O=C(/C=C/c1ccc([N+](=O)[O-])cc1)c1ccccc1,growth,DU-145 prostate; 10 µM unless noted,97.3% (inactive)
same,growth,K-562 leukemia; 10 µM unless noted,44.1% (inactive)
same,growth,MALME-3M melanoma; 10 µM unless noted,107% (inactive)
same,growth,MDA-MB-231 breast; 10 µM unless noted,102% (inactive)
same,growth,RXF 393 renal; 10 µM unless noted,91.1% (inactive)
same,growth,SF-268 CNS; 10 µM unless noted,92% (inactive)
same,growth,SF-295 CNS; 10 µM unless noted,93.4% (inactive)
same,growth,SF-539 CNS; 10 µM unless noted,92.3% (inactive)
same,growth,UACC-257 melanoma; 10 µM unless noted,89.1% (inactive)
same,growth,M14 melanoma; 10 µM unless noted,92.2% (inactive)
CC(=O)/C=C/c1ccc(N(CCO)Cc2ccc(C(C)(C)C)cc2)cc1,growth,DU-145 prostate; 10 µM,78% (inactive)
same,growth,DU-145 prostate; 100 µM,-99.7% (active)
same,growth,K-562 leukemia; 10 µM,54.6% (inactive)
same,growth,K-562 leukemia; 100 µM,-49.3% (active)
same,growth,MALME-3M melanoma; 10 µM,84.5% (inactive)
same,growth,MALME-3M melanoma; 100 µM,-85.8% (active)
same,growth,MDA-MB-231 breast; 10 µM,77.5% (inactive)
same,growth,MDA-MB-231 breast; 100 µM,-90.4% (active)
same,growth,RXF 393 renal; 10 µM,87.5% (inactive)
same,growth,RXF 393 renal; 100 µM,-75.9% (active)
same,growth,SF-268 CNS; 10 µM,78.9% (inactive)
same,growth,SF-268 CNS; 100 µM,-82.2% (active)
same,growth,SF-295 CNS; 10 µM,63.5% (inactive)
same,growth,SF-295 CNS; 100 µM,-84.9% (active)
same,growth,SF-539 CNS; 10 µM,86.9% (inactive)
same,growth,SF-539 CNS; 100 µM,-96.4% (active)
same,growth,UACC-257 melanoma; 10 µM,80.8% (inactive)
same,growth,UACC-257 melanoma; 100 µM,-79.5% (active)
same,growth,M14 melanoma; 10 µM,69.4% (inactive)
same,growth,M14 melanoma; 100 µM,-84.9% (active)
COC(=O)c1nc(-c2ccc(C)cc2)oc1S(=O)(=O)c1ccc(Cl)cc1,growth,DU-145 prostate; 10 µM unless noted,113% (inactive)
same,growth,K-562 leukemia; 10 µM unless noted,9.37% (active)
same,growth,MALME-3M melanoma; 10 µM unless noted,31% (inactive)
same,growth,MDA-MB-231 breast; 10 µM unless noted,87% (inactive)
same,growth,RXF 393 renal; 10 µM unless noted,120% (inactive)
same,growth,SF-268 CNS; 10 µM unless noted,97.1% (inactive)
same,growth,SF-295 CNS; 10 µM unless noted,108% (inactive)
same,growth,SF-539 CNS; 10 µM unless noted,96.6% (inactive)
same,growth,UACC-257 melanoma; 10 µM unless noted,100% (inactive)
same,growth,M14 melanoma; 10 µM unless noted,79.7% (inactive)
CC(=O)/C=C/c1ccc(OCc2ccc(Cl)cc2)cc1,growth,DU-145 prostate; 10 µM,96.6% (inactive)
same,growth,DU-145 prostate; 100 µM,52.9% (inactive)
same,growth,K-562 leukemia; 10 µM,79.1% (inactive)
same,growth,K-562 leukemia; 100 µM,26.1% (inactive)
same,growth,MALME-3M melanoma; 10 µM,110% (inactive)
same,growth,MALME-3M melanoma; 100 µM,-1.84% (active)
same,growth,MDA-MB-231 breast; 10 µM,117% (inactive)
same,growth,MDA-MB-231 breast; 100 µM,9.42% (active)
same,growth,RXF 393 renal; 10 µM,105% (inactive)
same,growth,RXF 393 renal; 100 µM,55.5% (inactive)
same,growth,SF-268 CNS; 10 µM,101% (inactive)
same,growth,SF-268 CNS; 100 µM,52.3% (inactive)
same,growth,SF-295 CNS; 10 µM,99.1% (inactive)
same,growth,SF-295 CNS; 100 µM,39.9% (inactive)
same,growth,SF-539 CNS; 10 µM,109% (inactive)
same,growth,SF-539 CNS; 100 µM,44.4% (inactive)
same,growth,UACC-257 melanoma; 10 µM,86.6% (inactive)
same,growth,UACC-257 melanoma; 100 µM,-1.1% (active)
same,growth,M14 melanoma; 10 µM,98.2% (inactive)
same,growth,M14 melanoma; 100 µM,36.1% (inactive)
NS(=O)(=O)OCC1OC(n2cnc3cncnc32)C(O)C1O (stereo not given),growth,DU-145 prostate; 10 µM unless noted,13.2% [0.1 µM] (inactive)
same,growth,K-562 leukemia; 10 µM unless noted,9.29% [0.1 µM] (active) and 7.85% [0.1 µM] (active)
same,growth,MALME-3M melanoma; 10 µM unless noted,81.6% [0.1 µM] (inactive) and 50.7% [0.1 µM] (inactive)
same,growth,MDA-MB-231 breast; 10 µM unless noted,-25.1% [0.1 µM] (active) and -14.3% [0.1 µM] (active)
same,growth,RXF 393 renal; 10 µM unless noted,11.7% [0.1 µM] (inactive) and 1.25% [0.1 µM] (active)
same,growth,SF-268 CNS; 10 µM unless noted,9.46% [0.1 µM] (active) and 13.5% [0.1 µM] (inactive)
same,growth,SF-295 CNS; 10 µM unless noted,24% [0.1 µM] (inactive)
same,growth,SF-539 CNS; 10 µM unless noted,-2.66% [0.1 µM] (active) and -4.82% [0.1 µM] (active)
same,growth,UACC-257 melanoma; 10 µM unless noted,60.8% [0.1 µM] (inactive) and 58.2% [0.1 µM] (inactive)
same,growth,M14 melanoma; 10 µM unless noted,31.1% [0.1 µM] (inactive) and 16.6% [0.1 µM] (inactive)
O=C(/C=C/c1cccc(Oc2ccc(Cl)cc2)c1)c1ccccc1,growth,DU-145 prostate; 10 µM,95.3% (inactive)
same,growth,DU-145 prostate; 100 µM,-98.4% (active)
same,growth,K-562 leukemia; 10 µM,31.6% (inactive)
same,growth,K-562 leukemia; 100 µM,-29% (active)
same,growth,MALME-3M melanoma; 10 µM,102% (inactive)
same,growth,MALME-3M melanoma; 100 µM,-85.2% (active)
same,growth,MDA-MB-231 breast; 10 µM,113% (inactive)
same,growth,MDA-MB-231 breast; 100 µM,-61.9% (active)
same,growth,RXF 393 renal; 10 µM,101% (inactive)
same,growth,RXF 393 renal; 100 µM,-68.2% (active)
same,growth,SF-268 CNS; 10 µM,101% (inactive)
same,growth,SF-268 CNS; 100 µM,-78.3% (active)
same,growth,SF-295 CNS; 10 µM,94.9% (inactive)
same,growth,SF-295 CNS; 100 µM,-95.3% (active)
same,growth,SF-539 CNS; 10 µM,99.8% (inactive)
same,growth,SF-539 CNS; 100 µM,-92.3% (active)
same,growth,UACC-257 melanoma; 10 µM,101% (inactive)
same,growth,UACC-257 melanoma; 100 µM,-86.8% (active)
same,growth,M14 melanoma; 10 µM,89.5% (inactive)
same,growth,M14 melanoma; 100 µM,-54.4% (active)
COc1ccc(C(CC(=O)c2ccc3c(c2)OCO3)C(=O)O)cc1OC (stereo not given),growth,DU-145 prostate; 10 µM unless noted,121% (inactive) and 106% (inactive)
same,growth,K-562 leukemia; 10 µM unless noted,119% (inactive) and 90.1% (inactive)
same,growth,MALME-3M melanoma; 10 µM unless noted,114% (inactive) and 90.3% (inactive)
same,growth,MDA-MB-231 breast; 10 µM unless noted,128% (inactive) and 113% (inactive)
same,growth,RXF 393 renal; 10 µM unless noted,115% (inactive) and 106% (inactive)
same,growth,SF-268 CNS; 10 µM unless noted,111% (inactive) and 97.7% (inactive)
same,growth,SF-295 CNS; 10 µM unless noted,86.9% (inactive) and 81.9% (inactive)
same,growth,SF-539 CNS; 10 µM unless noted,126% (inactive) and 104% (inactive)
same,growth,UACC-257 melanoma; 10 µM unless noted,91.5% (inactive) and 106% (inactive)
same,growth,M14 melanoma; 10 µM unless noted,115% (inactive) and 103% (inactive)
N#C/C(=N\Nc1ccc(Cl)cc1)C(=O)Nc1cc(-c2ccccc2)nn1-c1ccccc1,growth,DU-145 prostate; 10 µM unless noted,35% (inactive)
same,growth,K-562 leukemia; 10 µM unless noted,12.2% (inactive)
same,growth,MALME-3M melanoma; 10 µM unless noted,2.07% (active)
same,growth,MDA-MB-231 breast; 10 µM unless noted,24.3% (inactive)
same,growth,RXF 393 renal; 10 µM unless noted,47.1% (inactive)
same,growth,SF-268 CNS; 10 µM unless noted,19.9% (inactive)
same,growth,SF-295 CNS; 10 µM unless noted,1.62% (active)
same,growth,SF-539 CNS; 10 µM unless noted,52.3% (inactive)
same,growth,UACC-257 melanoma; 10 µM unless noted,13.2% (inactive)
same,growth,M14 melanoma; 10 µM unless noted,35.6% (inactive)
CCOC(=O)n1cc(-c2nonc2-c2cn(C)c3ccc(OC)cc23)c2cc(F)ccc21,growth,DU-145 prostate; 10 µM unless noted,92.7% (inactive)
same,growth,K-562 leukemia; 10 µM unless noted,67.7% (inactive)
same,growth,MALME-3M melanoma; 10 µM unless noted,81.9% (inactive)
same,growth,MDA-MB-231 breast; 10 µM unless noted,71.4% (inactive)
same,growth,RXF 393 renal; 10 µM unless noted,89.6% (inactive)
same,growth,SF-268 CNS; 10 µM unless noted,83.1% (inactive)
same,growth,SF-295 CNS; 10 µM unless noted,60.8% (inactive)
same,growth,SF-539 CNS; 10 µM unless noted,86.1% (inactive)
same,growth,UACC-257 melanoma; 10 µM unless noted,74.5% (inactive)
same,growth,M14 melanoma; 10 µM unless noted,83.9% (inactive)
